Where “and” joins values, the source holds several entries; their conditions need not be identical. Identical values can stand only once. Records with an inconclusive call do not appear. Where a call stands in place of a potency, no number is given. Calls of active or inactive are those of the source. Calls follow the shape of the dose curve; as a rule, active = well fitted curve in the direction sought with a large enough effect; inconclusive = small, poorly fitted or top-dose-only effect, or another doubt; inactive = no such curve, though single readings can be large; an effect the other way counts as inactive or inconclusive.

In assay [1] the target is Lysine-specific demethylase 5B (Homo sapiens) (UniProt Q9UGL1). The experiment in a line: Optimization screen for KDM5B Histone Demethylases FDH coupled qHTS against the LOPAC library (AID 1347166). The gist of the method:
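KDM5BDeltaAP (200nM final) preincubated 10 min with compound, then 12.5uM H3K4Me3, 25uM a-ketoglutarate, ascorbate, Fe(II), NAD+ and FDH added; 50mM HEPES pH 7.5, 0.01% Tween-20. NADH fluorescence (340/450 nm) change over 30 min, room temperature.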

The nature of assay [2]: Vero cells viability qHTS for Zika virus inhibitors (AID 1347167). The method in brief:
(§1)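 Cells seeded at 2.5 x 10^5 cells/mL in DMEM with 4% FBS and attached overnight at 37 degrees C, then exposed to compound for 24 to 48 hours. Viability read as ATP content by CellTiter Glo luminescence.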

A short description of assay [3]: HepG2 cells viability qHTS for Zika virus inhibitors (AID 1347168). The gist of the method: as §1
The nature of assay [4]: Tertiary RLuc qRT-PCR qHTS assay for Zika virus inhibitors (AID 1347169). Also: nearly all actives have a fitted effect of over 55% in size. Also: potency is read from the fitted curve at half-maximal effect. The method in brief:
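Orthogonal cell-based infection assay using recombinant ZIKV-RLuc (Cambodian) in Vero cells; compound added prior to virus at MOI 1-2. Incubation lasts 48-72 hrs at 37 degrees C before live-cell Renilla substrate is added and luminescence measured.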
In general terms: In qPCR the cycle at which signal appears reflects the starting amount.

In assay [5] the test system is Zika virus NS2B-NS3 protease (linked construct). In words: 384 well plate NINDS Rhodamine confirmatory qHTS for Zika virus inhibitors (AID 1347164). Also: nearly all actives have a fitted effect of over 65% in size. Also: potency is read from the fitted curve at half-maximal effect. The gist of the method:
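Compounds are incubated about 15 minutes with linked protease (5, 30 or 60 nM final). Rhodamine 110-tagged Ac-LKRR substrate (10 microM final) is added and fluorescence measured after 25 minutes.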
(qHTS replaces the single test concentration by a dilution series.)

Assay [6] in a line: OV-KATE Cancer Cell Toxicity qHTS against the NCATS CANVASS Library (AID 1347345). The method in brief: (§2)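 1000 cells/well seeded and rested 4 h at 37 °C before pin transfer of compounds in an 11-pnt series. Exposure 72 h at 37 °C/5% CO2; viability by CellTiter-Glo luminescence after 15 min at room temperature.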
Assay [7] can be described thus: HPAF-II Cancer Cell Toxicity qHTS against the NCATS CANVASS Library (AID 1347346). Also: series mostly up to about 38 µM; nearly all actives have a fitted effect of over 55% in size. The gist of the method:
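Cytotoxicity in HPAF-II pancreatic cancer cells: 72 h treatment across 11 concentrations, ATP-based CellTiter-Glo luminescence endpoint.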

Assay [8] is described as follows: UWB1.289 Cancer Cell Toxicity qHTS against the NCATS CANVASS Library (AID 1347347). Also: series mostly up to about 38 µM; nearly all actives have a fitted effect of over 60% in size. The gist of the method: as §2
Assay [9] in a line: OV-SAHO Cancer Cell Toxicity qHTS against the NCATS CANVASS Library (AID 1347348). Also: series mostly up to about 38 µM; nearly all actives have a fitted effect of over 55% in size. The method in brief: as §2
Assay [10] is described as follows: Panc-1005 Cancer Cell Toxicity qHTS against the NCATS CANVASS Library (AID 1347349). Also: series mostly up to about 38 µM; nearly all actives have a fitted effect of over 60% in size. An excerpt: Natural products and their derivatives continue to be wellsprings of nascent therapeutic potential. However, many laboratories have limited resources for biological evaluation, leaving their previously isolated or synthesized compounds largely or completely untested. To address this issue, the Canvass library of natural products was assembled (https://tripod.nih.gov/canvass), in collaboration with academic and industry researchers, for quantitative high-throughput screening (qHTS) across a diverse set of cell-based and biochemical assays. The pure (>85% purity by liquid chromatography/mass spectrometry [LC/MS]) Canvass library of 346 natural products were submitted by 45 academic laboratories and companies around the world. […] The library was formatted into 1536-well plates and evaluated in 50 qHTS (in an 11-pnt concentration series) bioassays with broad scope of disease-relevant mechanisms. The resulting data set from 50 different assays was then systematically analyzed to identify overall trends and specific natural products with interesting biological activities. […]
Cancer Cell Toxicity protocol for cell lines COV-362, OV-KATE, OV-SAHO, UWB1.289, UWB1.289-WTBRCA1, HEK-293, HPAF-II, Panc-1005, SW1088, or U-118MG. […] Luminescence signal was acquired via the ViewLux plate reader (PerkinElmer) using a clear filter, 2 second exposure and 2x binning settings.

Lysine-specific demethylase 5B (Homo sapiens), sequence (Q9UGL1 whole entry, looked up): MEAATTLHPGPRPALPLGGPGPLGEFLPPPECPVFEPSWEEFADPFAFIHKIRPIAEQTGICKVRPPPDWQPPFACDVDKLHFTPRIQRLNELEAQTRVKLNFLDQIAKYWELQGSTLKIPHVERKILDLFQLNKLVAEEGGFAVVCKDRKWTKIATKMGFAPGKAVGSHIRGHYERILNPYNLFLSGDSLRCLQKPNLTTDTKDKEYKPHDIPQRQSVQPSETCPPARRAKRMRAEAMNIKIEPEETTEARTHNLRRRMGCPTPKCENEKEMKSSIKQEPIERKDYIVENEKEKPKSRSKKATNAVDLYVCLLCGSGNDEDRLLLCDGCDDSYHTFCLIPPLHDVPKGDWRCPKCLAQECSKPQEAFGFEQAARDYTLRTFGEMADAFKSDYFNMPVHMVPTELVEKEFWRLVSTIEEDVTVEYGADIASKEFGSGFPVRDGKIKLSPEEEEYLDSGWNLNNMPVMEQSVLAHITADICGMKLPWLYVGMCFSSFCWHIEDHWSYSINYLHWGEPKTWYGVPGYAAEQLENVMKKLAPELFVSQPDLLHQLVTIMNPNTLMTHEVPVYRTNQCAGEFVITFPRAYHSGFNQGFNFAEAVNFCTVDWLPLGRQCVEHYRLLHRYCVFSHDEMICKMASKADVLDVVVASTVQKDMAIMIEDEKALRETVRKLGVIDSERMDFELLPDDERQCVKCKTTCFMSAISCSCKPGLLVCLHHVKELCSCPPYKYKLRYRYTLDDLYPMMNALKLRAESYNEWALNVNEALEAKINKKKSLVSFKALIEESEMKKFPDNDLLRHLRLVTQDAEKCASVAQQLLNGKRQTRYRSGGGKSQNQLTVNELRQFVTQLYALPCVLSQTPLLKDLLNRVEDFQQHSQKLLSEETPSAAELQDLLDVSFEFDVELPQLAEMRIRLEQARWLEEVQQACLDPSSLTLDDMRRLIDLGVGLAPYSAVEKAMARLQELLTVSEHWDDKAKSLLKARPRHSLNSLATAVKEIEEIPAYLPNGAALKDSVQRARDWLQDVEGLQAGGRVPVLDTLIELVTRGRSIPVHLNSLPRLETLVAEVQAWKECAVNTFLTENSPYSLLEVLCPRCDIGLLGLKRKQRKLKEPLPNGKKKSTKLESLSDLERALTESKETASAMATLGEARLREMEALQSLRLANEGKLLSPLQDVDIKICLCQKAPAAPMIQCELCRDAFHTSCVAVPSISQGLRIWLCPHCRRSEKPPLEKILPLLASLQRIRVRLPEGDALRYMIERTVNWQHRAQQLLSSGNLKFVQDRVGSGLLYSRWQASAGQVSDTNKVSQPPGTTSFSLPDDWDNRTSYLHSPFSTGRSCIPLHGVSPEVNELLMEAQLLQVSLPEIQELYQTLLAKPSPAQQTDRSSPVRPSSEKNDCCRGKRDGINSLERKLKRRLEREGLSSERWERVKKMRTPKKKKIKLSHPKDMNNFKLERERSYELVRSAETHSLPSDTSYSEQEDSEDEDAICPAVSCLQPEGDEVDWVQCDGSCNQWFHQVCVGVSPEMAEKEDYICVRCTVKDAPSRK

Turning to `NCC(CC(=O)O)c1ccc(Cl)cc1` (configuration not stated), the result in assay [1] was inactive.
As for `c1ccc(C2CC2)c(OCC2=NCCN2)c1`, in assay [1], the molecule was classed as inactive.
Turning to `C[C@@H]1O[C@@H](O[C@H]2C[C@@H](O)[C@]3(CO)[C@H]4[C@H](O)C[C@]5(C)[C@@H](C6=CC(=O)OC6)CC[C@]5(O)[C@@H]4CC[C@]3(O)C2)[C@H](O)[C@H](O)[C@H]1O`, the molecule was called inactive in [1], in assay [2] and in assay [3]. Further, in assay [4], the Potency was 117 nM (active) and 58.7 nM (active).
`CN1C[C@H](CNC(=O)OCc2ccccc2)C[C@@H]2c3cccc4c3c(cn4C)C[C@H]21`: the molecule was called inactive in [2] and in assay [3]. In addition, the Potency result in assay [4] was “inactive”.
`CCC1(C2=NCCN2)Cc2ccccc2O1` (configuration not stated): the result in [1] was inactive.
With `c1ccc2c(c1)OCC(C1=NCCN1)O2` (configuration not stated), the molecule was classed as inactive in assay [1].
On to `NN=C(N)N`, for which, in assay [1], the molecule was called inactive.
Same read-out and setting: then `CNCC(O)c1ccc(O)cc1` (configuration not stated), with “inactive”.
On to `O=C(O)C(=O)c1cn(Cc2ccccc2)c2ccc(-c3ccc(OC(F)(F)F)cc3)cc12`, for which, in assay [5], the Potency was 12.6 µM (active) and 3.16 µM (active). In addition, the outcome in [2] and in assay [3] was inactive.
For `Nc1ccncc1`, in assay [1], the molecule was classed as inactive.
With `C[C@]12CCC(=O)C(O)=C1CC[C@@H]1[C@@H]2CC[C@]2(C)C(=O)CC[C@@H]12`, the call in [1] was inactive.
Turning to `CC(=O)[C@H]1CC[C@H]2[C@@H]3CC[C@H]4C[C@](C)(O)CC[C@]4(C)[C@H]3CC[C@]12C`, in assay [1], the outcome was inactive.
As for `O=c1[nH]c2ccccc2n1CCCN1CCC(n2c(=O)[nH]c3cc(Cl)ccc32)CC1`, the outcome in assay [1] was inactive.
Still for that read-out and setting: the value for `CC(=O)[C@H]1CC[C@H]2[C@@H]3CC[C@H]4C[C@H](O)CC[C@]4(C)[C@H]3C(=O)C[C@]12C` was “inactive”; that for `CCCC(C)(COC(N)=O)COC(=O)NC(C)C` (configuration not stated) was “inactive”; that for `CC(C)=CCOc1c2occc2cc2ccc(=O)oc12` was “inactive”.
The same measure, in the same setting: the value for `CCCN1CCC[C@@H]2Cc3[nH]ncc3C[C@H]21` was “inactive”; that for `COc1ccccc1N1CCNCC1` was “inactive”.
As to `O=c1oc2ccccc2c(O)c1C(CC(O)c1ccc(-c2ccc(Br)cc2)cc1)c1ccccc1` (configuration not stated), in [5], the Potency was 6.31 µM (active).
For `CC(O)(CS(=O)(=O)c1ccc(F)cc1)C(=O)Nc1ccc(C#N)c(C(F)(F)F)c1` (configuration not stated), in assay [1], the molecule was classed as inactive.
`Cc1ccc(-c2nc3ccc(C)cn3c2CC(=O)N(C)C)cc1`: the molecule was classed as inactive in assay [2] and in [3]. Also, the Potency entry in assay [4] was “inactive”.
With `O=C1NCN(c2ccccc2)C12CCN(CC1COc3ccccc3O1)CC2` (configuration not stated), in [1], the outcome was inactive.
Take `C[C@H]1O[C@@H](O[C@H]2[C@@H](O)C[C@H](O[C@H]3[C@@H](O)C[C@H](O[C@H]4CC[C@@]5(C)[C@H](CC[C@@H]6[C@@H]5CC[C@]5(C)[C@@H](C7=CC(=O)OC7)CC[C@]65O)C4)O[C@@H]3C)O[C@@H]2C)C[C@H](O)[C@@H]1O`: in assay [2], the call was inactive. Further, the Potency in assay [4] is 107 nM (active).
As to `NCC1(CC(=O)O)CCCCC1`, the call in assay [1] was inactive.
With `Cc1ncc(CNC(=O)N(CCCl)N=O)c(N)n1`, in [1], the result was inactive.
Take `Cc1cccc(C)c1NC(=O)CN1CCCC1=O`: the molecule was classed as inactive in [1].
In the case of `N[C@@H](Cc1ccc(Oc2cc(I)c(O)c(I)c2)c(I)c1)C(=O)O`, the Potency result in assay [5] and in assay [4] was “inactive” throughout. For the same molecule, the call in assay [2] and in [3] was inactive.
For the molecule `CCCN1CCC[C@@H]2Cc3nc(N)ncc3C[C@H]21`, the molecule was classed as inactive in [1].
On to `O=c1[nH]c2ccccc2n1C1CCN(CCCC(c2ccc(F)cc2)c2ccc(F)cc2)CC1`, for which the call in assay [1] was inactive.
On to `NCC(O)c1ccc(O)cc1` (configuration not stated), for which the result in assay [1], in [6], in assay [7], in assay [8], in [9] and in assay [10] was inactive.
For `COC[C@H]1OC(=O)c2coc3c2[C@@]1(C)C1=C(C3=O)C2CCC(=O)[C@@]2(C)C[C@H]1OC(C)=O` (some centres not stated), the call in [1] was inactive.
Still for that read-out and setting: then `CC(CCc1ccccc1)NC(C)C(O)c1ccc(O)cc1` (configuration not stated), with “inactive”.
For `CN(C)[C@@H]1C(=O)C(C(N)=O)=C(O)[C@@]2(O)C(=O)C3=C(O)c4c(O)cccc4[C@@](C)(O)[C@H]3C[C@@H]12`, the Potency entry in assay [5] is “inactive”.
With `CCN(C(C)=O)c1cccc(-c2ccnc3c(C#N)cnn23)c1`, the molecule was classed as inactive in [2] and in [3]. For the same molecule, the Potency result in [4] is “inactive”.
As to `Cc1cc(SCc2sc(-c3ccc(C(F)(F)F)c(F)c3)nc2C)ccc1OCC(=O)O`, the Potency is 35.5 µM (active) in assay [5] and 23400 nM (active) in [4]. In addition, the molecule was classed as inactive in [2] and in assay [3].
As to `C=C(C)[C@H]1Cc2c(ccc3c2O[C@@H]2COc4cc(OC)c(OC)cc4[C@@H]2C3=O)O1`, the call in assay [1] was inactive.
For the molecule `Fc1ccc(C(OCCN2CCN(CCCc3ccccc3)CC2)c2ccc(F)cc2)cc1`, the molecule was classed as inactive in assay [1].
As to `COc1ccc(C(CN(C)C)C2(O)CCCCC2)cc1` (configuration not stated), in assay [1], the result was inactive.
On to `Cc1cccc(C)c1NC1=NCCCS1`, for which the molecule was classed as inactive in assay [1].

Source of the values: PubChem BioAssay (NCATS).
